Screens: PubChem BioAssay, National Center for Advancing Translational Sciences (NCATS)
An excerpt weighted towards active compounds, which were near 9.8% of everything screened.
CBFb-RUNX1 inh: qHTS Assay for Compounds Blocking the Interaction Between CBF-beta and RUNX1 for the Treatment of Acute Myeloid Leukemia; Runt-related transcription factor 1 (Homo sapiens) + Core-binding factor subunit beta …; AlphaScreen CBFb-His/RUNX1-biotin binding, biochemical; Potency, µM (series often up to 59.8 µM), hits mostly inhibitors; 230,000 tested, under 10 active; AID 1477, 2009
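AlphaScreen proximity signal reports loss of binding between His-tagged CBF-beta and biotin-labelled RUNX1, each at 30 nM. Proteins are pre-associated for 20 minutes, compounds added for 15 minutes, then beads for 90 minutes, all at ambient temperature.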
HTT cytoprotect: qHTS Multiplex Assay to Identify Dual Action Probes in a Cell Model of Huntington: Cytoprotection (ATP); PC12 HTT-Q103 induced, cytoprotection, ATP luminescence, 40 h; Potency, µM (series often up to 56.4 µM), most hits filed as activators; actives 0.14% (n = 230,000); also: nearly all actives have a fitted effect of over 45% in size
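Readout: ATPlite luminescence (ATP level). Model: stable PC12, inducible Htt exon1 Q103-GFP. Inducer: tebufenozide, 100 nM final. Compounds: dose series. No G418 in medium.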
HPGD block: qHTS Assay for Inhibitors of HPGD (15-Hydroxyprostaglandin Dehydrogenase); purified HPGD, NADH fluorescence kinetic, PGE2 substrate; Potency, µM, actives largely listed as inhibitors; actives 4.3% (n = 150,000); active = well fitted inhibition curve with a large enough effect, not every such curve was filed as active; inconclusive = small, poorly fitted or top-dose-only effect, or another doubt; inactive = no such curve, though single readings can be large or run the other way
Target sequence (P15428 whole entry, looked up): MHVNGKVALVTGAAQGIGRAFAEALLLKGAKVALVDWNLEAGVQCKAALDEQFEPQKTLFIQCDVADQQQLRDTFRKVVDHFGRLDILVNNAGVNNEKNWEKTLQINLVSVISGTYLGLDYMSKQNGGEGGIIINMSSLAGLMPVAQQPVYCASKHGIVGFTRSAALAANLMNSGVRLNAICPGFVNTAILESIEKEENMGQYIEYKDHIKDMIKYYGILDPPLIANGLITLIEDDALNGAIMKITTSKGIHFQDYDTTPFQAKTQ
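20 nM HPGD preincubated 15 min at room temperature with compound in 50 mM Tris-HCl pH 8, 0.01% Tween 20. Started with 1 mM NAD+ and 30 uM prostaglandin E2; NADH fluorescence (360/450 nm) read 5 times over 30-s intervals, last minus first.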
KDM4E inh: qHTS Assay for Inhibitors of Human Jumonji Domain Containing 2E (JMJD2E); Lysine-specific demethylase 4E (Homo sapiens), B2RXH2; JMJD2E catalytic domain, FDH-coupled NADH fluorescence (FDH is formaldehyde dehydrogenase); Potency, µM (doses to about 57.1 µM), most hits filed as inhibitors; actives 1.6% (n = 230,000); active = well fitted inhibition curve with a large enough effect, not every such curve was filed as active; inconclusive = small, poorly fitted or top-dose-only effect, or another doubt; inactive = no such curve, though single readings can be large or run the other way; also: nearly all actives have a fitted effect of over 50% in size
Target sequence (B2RXH2 1-337 limits assumed): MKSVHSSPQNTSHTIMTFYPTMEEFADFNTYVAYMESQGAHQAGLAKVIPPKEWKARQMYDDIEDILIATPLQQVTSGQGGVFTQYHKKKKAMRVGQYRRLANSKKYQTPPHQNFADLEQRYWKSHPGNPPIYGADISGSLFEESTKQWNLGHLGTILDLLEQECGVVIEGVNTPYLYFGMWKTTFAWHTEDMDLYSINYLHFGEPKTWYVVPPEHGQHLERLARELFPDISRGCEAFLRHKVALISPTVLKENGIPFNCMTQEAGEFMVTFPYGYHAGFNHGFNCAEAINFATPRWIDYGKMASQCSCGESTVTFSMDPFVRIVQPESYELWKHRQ
HttQ103 aggreg: qHTS Multiplex Assay to Identify Dual Action Probes in a Cell Model of Huntington: Aggregate Formation (GFP); AID 1688, 2009; PC12 HttQ103-GFP aggregates, Acumen cytometry, 40 h; actives 1.1% (n = 220,000); Potency, µM (titrated, usually from 46.1 µM), usual class: inhibitors; also: nearly all actives have a fitted effect of over 60% in size
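Steps: seed 1500 PC12 HTTQ103-GFP cells/well; add tebufenozide, 100 nM final; add compound titration; add ATPLite reagent; quantify GFP aggregates by laser scanning cytometry.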
ALDH1A1 inh: qHTS Assay for Inhibitors of Aldehyde Dehydrogenase 1 (ALDH1A1); Aldehyde dehydrogenase 1A1 (Homo sapiens), P00352; Purified ALDH1A1, NADH fluorescence, propionaldehyde substrate; Potency, µM (series often up to 75.3 µM), most hits filed as inhibitors; actives 7.3% (n = 220,000); AID 1030, 2008; active = well fitted inhibition curve with a large enough effect, not every such curve was filed as active; inconclusive = small, poorly fitted or top-dose-only effect, or another doubt; inactive = no such curve, though single readings can be large or run the other way
Large screens that a line does not name were inactive. Unless noted, calls follow the shape of the dose curve; as a rule, active = well fitted curve in the direction sought with a large enough effect; inconclusive = small, poorly fitted or top-dose-only effect, or another doubt; inactive = no such curve, though single readings can be large; an effect the other way counts as inactive or inconclusive.

COc1ccc(NC(=O)CSc2nc3ccccc3c(=O)n2CCC(=O)N2CCCCC2)cc1	ALDH1A1 inh 16µM
COc1cccc(/C=C2\SC(=S)N(C(Cc3ccccc3)C(=O)O)C2=O)c1 (stereo not given)	ALDH1A1 inh inconclusive (no result: HPGD block)
CCCCC(=O)NC(c1cccs1)c1cc(Cl)c2cccnc2c1O (stereo not given)	KDM4E inh inconclusive, ALDH1A1 inh 7.1µM (no result: HPGD block)
CCC(=O)N1CCCc2cc(S(=O)(=O)N3CCN(c4ncccn4)CC3)ccc21	ALDH1A1 inh inconclusive
CC(=O)Nc1ccc(Nc2ccc3nonc3c2[N+](=O)[O-])cc1	ALDH1A1 inh 22.4µM (no result: HPGD block)
Cc1ccc(NC2Sc3ccccc3NC2=O)cc1 (stereo not given)	KDM4E inh 22µM, HttQ103 aggreg inconclusive, ALDH1A1 inh 25µM (no result: HPGD block)
CN(Cc1ccccc1)c1ncnc2ccc(Br)cc12	HttQ103 aggreg 0.35µM
O=C(CC1(O)C(=O)N(C/C=C/c2ccccc2)c2ccccc21)c1ccccn1 (stereo not given)	ALDH1A1 inh 0.79µM (no result: HPGD block)
Cc1cc(=O)oc2cc(OCC(=O)OCC(=O)NC3CC3)ccc12	KDM4E inh inconclusive, ALDH1A1 inh inconclusive (no result: HPGD block)
COc1ccc(COC(=O)N/C=C/c2ccco2)cc1	HttQ103 aggreg inconclusive, ALDH1A1 inh 28.2µM (no result: HTT cytoprotect, HPGD block)
O=C1C=C[C@@H](O)[C@H]2[C@@H]3C(=O)N(Cc4ccccc4)C(=O)[C@@H]3CC[C@H]12	ALDH1A1 inh 3.16µM (no result: HPGD block, KDM4E inh, HttQ103 aggreg)
Cn1nc(-c2ccccc2)c(C(=O)NCC(=O)O)c1Cl	HTT cytoprotect inconclusive (no result: HPGD block)
COc1ccc(CNC(=O)COC(=O)/C=C/c2ccco2)cc1	ALDH1A1 inh 25.1µM (no result: HPGD block)
COc1cccc(NC(=O)CCNS(=O)(=O)c2cccc3nsnc23)c1	none (no result: HPGD block)
CCSc1nnc(NC(=O)CSc2nc3c(c(=O)n2-c2ccccc2OC)SCC3)s1	KDM4E inh inconclusive, ALDH1A1 inh inconclusive
N.N.O=C(O)C1(C(=O)O)CCC1.[Pt]	CBFb-RUNX1 inh inconclusive, HPGD block inconclusive, KDM4E inh 11µM, ALDH1A1 inh inconclusive (no result: HttQ103 aggreg)
COc1cccc(NC(=O)N2CCN(c3nnnn3-c3ccccc3)CC2)c1	ALDH1A1 inh 6.31µM (no result: HPGD block)
O=C(Nc1ccc(Br)c2ccccc12)c1ccc2ccccc2c1O	KDM4E inh inconclusive, ALDH1A1 inh inconclusive (no result: HPGD block)
CCNc1ncc2nc(-c3cccs3)c(=O)n(CCc3ccccc3)c2n1	HTT cytoprotect 1.4µM (no result: CBFb-RUNX1 inh, HPGD block, KDM4E inh, HttQ103 aggreg)
CCn1ncc(CNC(=O)CCCSc2nc(-c3ccco3)cc(C(F)(F)F)n2)c1C	HttQ103 aggreg inconclusive, ALDH1A1 inh inconclusive
CCOc1cccc(N2C(=O)CC(N(CCc3ccc(OC)c(OC)c3)C(=O)CC)C2=O)c1 (stereo not given)	none
Cc1c(NC(=O)c2ccc(Br)s2)c(=O)n(-c2ccccc2)n1C	none (no result: HTT cytoprotect, HPGD block)
O=C(CSc1cccc2cccc(Cl)c12)NCc1cccs1	HPGD block 10µM
CC(=O)Nc1cccc(NC(=O)CSc2ncc(-c3ccc(Cl)cc3)n2Cc2ccco2)c1	CBFb-RUNX1 inh inconclusive
COc1ccc2c(c1)CCN(C(=O)CCl)C2C1C(=O)CCCC1=O (stereo not given)	KDM4E inh inconclusive, ALDH1A1 inh 22.4µM
COc1cc2c(cc1OC)C(c1ccccc1O)N(C1CC(=O)N(c3ccccc3)C1=O)CC2 (stereo not given)	ALDH1A1 inh 13µM
COc1ccc(NC(=O)c2cc(-c3ccco3)nc3ccccc23)cc1S(=O)(=O)N1CCOCC1	CBFb-RUNX1 inh inconclusive, KDM4E inh inconclusive, ALDH1A1 inh inconclusive (no result: HPGD block)
COC(=O)c1cc(C(=O)OC)cc(N2C(=O)CC(NNC(=O)c3ccc(C)cc3)C2=O)c1 (stereo not given)	HPGD block 14µM (no result: HTT cytoprotect)
CCOc1cc(N2CCOCC2)c(OCC)cc1NC(=O)CSc1ncn[nH]1	none (no result: HPGD block)
O=C1c2c([N+](=O)[O-])cc([N+](=O)[O-])cc2S(=O)N1Cc1ccccc1 (stereo not given)	KDM4E inh inconclusive, ALDH1A1 inh 3.5µM (no result: HPGD block)
Cc1nc(SCC(=O)c2ccccc2)c(C#N)c(-c2ccco2)c1C(=O)NCc1ccco1	ALDH1A1 inh 10µM
COC(=O)C1=CN(c2ccc(OC)cc2)C=C(C(=O)OC)C1c1ccc(C)c([N+](=O)[O-])c1	none
CCn1c(SCC(=O)NCc2ccco2)nnc1C(C)C	KDM4E inh inconclusive, ALDH1A1 inh 4µM
OCCCc1nc2n(n1)C(c1cccs1)C=C(c1ccc(Br)cc1)N2 (stereo not given)	HPGD block inconclusive, KDM4E inh inconclusive, HttQ103 aggreg 11.2µM, ALDH1A1 inh inconclusive
O=c1[nH]c(-c2ccccc2)cs1	none (no result: HTT cytoprotect)
Cc1ccc(-n2ncc(C(=O)NCc3ccc4c(c3)OCO4)c2NC(=O)c2ccco2)cc1C	ALDH1A1 inh inconclusive
O=C(NCC1CCCO1)c1ccc(COc2ccc(Br)cc2)cc1 (stereo not given)	HPGD block 7.1µM, ALDH1A1 inh inconclusive (no result: HTT cytoprotect)
COc1ccc(OC(C)C(=O)N2CCc3ccccc3C2)cc1 (stereo not given)	HPGD block 25µM
COc1ccc2c(c1)C(=O)N(c1ccccc1OC)C(=O)C2	HPGD block 8.9µM, ALDH1A1 inh 18µM
O=C(O)CCn1cc(/C=C\C(=O)c2ccc(Cl)cc2)c(-c2cccc(Br)c2)n1	HPGD block 25µM, HttQ103 aggreg inconclusive, ALDH1A1 inh inconclusive (no result: HTT cytoprotect)
N#CCC(=O)N/N=C/c1coc2ccccc2c1=O	none (no result: HPGD block, ALDH1A1 inh)
O=S(=O)(c1ccccc1)N1CCC[C@@]2(CCN(c3ncccn3)C2)C1	HTT cytoprotect inconclusive, ALDH1A1 inh inconclusive (no result: CBFb-RUNX1 inh, KDM4E inh, HttQ103 aggreg)
C/C(=C(/CCOC(=O)C(C)C)SS/C(CCOC(=O)C(C)C)=C(\C)N(C=O)Cc1cnc(C)nc1N)N(C=O)Cc1cnc(C)nc1N	none (no result: CBFb-RUNX1 inh, HPGD block, KDM4E inh, ALDH1A1 inh)
C/C(=N/NC(=O)c1ccc(C)nc1)c1ccc2c(c1)CCCC2	ALDH1A1 inh inconclusive (no result: HPGD block)
CCOc1ccc(C(=O)Nc2nnc(NC(=S)Nc3ccccc3)s2)cc1	ALDH1A1 inh 7.1µM (no result: HTT cytoprotect, HPGD block)
O=C(c1ccc(F)cc1)N(C(=O)c1ccc(F)cc1)c1ncccn1	none (no result: HPGD block)
COc1ccc2nc(S(=O)Cc3ncc(C)c(OC)c3C)[nH]c2c1 (stereo not given)	HTT cytoprotect inconclusive, HPGD block 28µM, KDM4E inh 25µM, HttQ103 aggreg inconclusive
CCn1c(C)cc(/C=C2\NC(=O)N(Cc3ccccc3)C2=O)c1C	ALDH1A1 inh 8.9µM
Cc1cc(C(=O)N/N=C/c2cc(Br)ccc2OC(=O)c2ccccc2)n[nH]1	HttQ103 aggreg 2µM
O=C(C1CCCCC1)N1CCC(c2nc3c(nnn3Cc3ccccc3Cl)c(=O)[nH]2)CC1	none (no result: CBFb-RUNX1 inh, HPGD block, KDM4E inh, HttQ103 aggreg, ALDH1A1 inh)
O=C(Nc1ccc(-c2cn3ccccc3n2)cc1)c1ccco1	none (no result: HTT cytoprotect)
